# Laboratory results published in PubChem BioAssay AID1468 (National Center for Advancing Translational Sciences (NCATS), 2008).
# Where “and” joins values, the source holds several entries; their conditions need not be identical. Equal values may be shown once. The whole screen tested about 280,000 compounds, of which about 1,100 (0.39%) were called active. A call without a number means that no potency is given here. About 7% were inconclusive and are not listed. Calls follow the shape of the dose curve; as a rule, active = well fitted inhibition curve with a large enough effect; inconclusive = small, poorly fitted or top-dose-only effect, or effect the other way; inactive = flat fitted curve, though single readings scatter. Many of the other results were omitted from the sample, so actives are more common in it than they were.
# Target: Microtubule-associated protein tau (Homo sapiens) (UniProt P10636)
# Test: qHTS for Inhibitors of Tau Fibril Formation, Fluorescence Polarization; also: nearly all actives have a fitted effect of over 55% in size
# Conditions: K18 P301L tau heparin fibrillization, Alexa594 FP, 6 h; series mostly up to 57.7 µM
# How it was run: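 Heparin (20 uM) drove fibril formation of recombinant tau K18 P301L, 15 uM unlabeled with 0.24 uM Alexa 594 label, for 6 hr at 37 C in 100 mM sodium acetate pH 7. Fluorescence polarization (555/632 nm) read 1 hr after 30 uM ThT.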
# Potency is read from the fitted curve at half-maximal effect.
# Microtubule-associated protein tau (Homo sapiens), sequence (P10636 561-689 P618L limits assumed): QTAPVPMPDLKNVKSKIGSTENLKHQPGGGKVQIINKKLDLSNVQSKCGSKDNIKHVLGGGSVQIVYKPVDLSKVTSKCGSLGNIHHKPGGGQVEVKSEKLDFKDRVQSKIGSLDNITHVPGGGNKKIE
row,Compound,Potency
1,COc1ccc(OC)c(NC(=O)CSc2nc3ccccc3nc2N2CCCCC2)c1,inactive
2,CCc1nc2cccnc2n1-c1ccc(CC(=O)Nc2c(C)cccc2C)cc1,inactive
3,Cc1ccc(NC(=O)Nc2cc(-c3ccccc3)nn2C)cc1Cl,14.1 µM (active)
4,CCN(CC)S(=O)(=O)c1ccc2[nH]cc(C(=O)NCCc3ccccc3)c(=O)c2c1,12.6 µM (active) and 14.1 µM (active)
5,Cc1ccccc1CN1CCC(CNC(=O)c2cc3ccc4cccnc4c3[nH]2)CC1,inactive
6,O=C(Nc1ccccc1)Nc1nc2ccccc2s1,inactive
7,COC(=O)c1scc(-c2ccccc2)c1S(=O)(=O)Nc1ccccc1,inactive
8,Cc1ccccc1CNC(=O)c1cccc(NC(=O)c2nsc3ccccc23)c1,inactive
9,O=C(CSc1nnnn1-c1ccc(O)cc1)N1N=C(c2ccc3ccccc3c2)CC1c1ccccc1 (stereo unspecified),25.1 µM (active)
10,COc1ccc2c(c1)c(N1CCCC1=O)c(C(=O)Nc1ccccc1C(F)(F)F)n2C,inactive
11,Cc1cccc(C(=O)N2CCc3cc(CNC(=O)Cc4ccc(F)cc4)ccc32)c1,inactive
12,CC(C)Cn1c(=O)c2ccccc2n2c(-c3cccc(Cl)c3)nnc12,inactive
13,O=C(Cn1c(=O)n(Cc2ccccc2)c(=O)c2sc3ccccc3c21)Nc1ccccc1F,28.2 µM (active)
14,Cc1ccc(Cl)cc1N1CCN(C(=O)C2CCC(CNS(=O)(=O)c3cccs3)CC2)CC1 (stereo unspecified),inactive
15,COc1ccc(S(=O)(=O)NCc2cccn2Cc2cccc(C)c2)cc1Cl,inactive
16,COc1ccc(Nc2nc(Cl)nc(NCc3ccco3)n2)cc1,inactive
17,CCOc1ccccc1CNCc1c(C(=O)O)c(C)n(Cc2ccc(C)cc2)c1C,inactive
18,CC1CN(C(=O)N2CCC(C(=O)NCc3ccco3)CC2)c2cc(Cl)ccc2O1 (stereo unspecified),inactive
19,Cc1ccc(Cn2cc(CCC(=O)NCc3ccc(OC(C)C)cc3)c3ccccc32)cc1,inactive
20,O=C(CNS(=O)(=O)c1cccs1)N1CCN(c2ccccc2Cl)CC1,inactive
21,O=C1OC(NC(=O)c2ccccc2)C(N2CCOCC2)=C1Cl (stereo unspecified),inactive
